In all, about 330,000 compounds went through this assay and about 1,300 (0.39%) were called active. What follows is part of a selection rich in actives, with near analogues and random picks from the rest. Unmarked numbers belong to inactive results.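 How the source made its calls: active means inhibition of 50% or more; inactive means inhibition below 50%.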

The results in this text go back to PubChem BioAssay AID2825 (Sanford-Burnham Center for Chemical Genomics, 2010).

The nature of this experiment: NALP3 inflammasome inhibitors in reconstituted yeast, primary screen, luminescence, uHTS (AID 2825).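 Further: plate controls were induced DMSO wells for no effect and uninduced yeast grown without galactose for full effect.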 The following applies: Yeast reconstituted NLRP3/ASC/caspase-1, beta-gal luminescence, 24 h; at 10 µM; hits give high values.
As for `COc1ccc(NC(=O)CN(C)C(=O)Cc2coc3cc(C)c(C)cc23)cc1`, the inhibition is 17.5%.

`O=C(Nc1ccc2oc(-c3ccccc3F)nc2c1)c1ccco1`: the inhibition is 54.8% (active).

As for `CC(=NCc1ccc2c(c1)OCO2)C1=C(O)c2ccccc2C1=O`, the inhibition was 57.8% (active).

`CCN(CC(=O)Nc1ccc(NC(C)=O)cc1)C(=O)CSC(=S)N1CCCC1`: the inhibition was 4.68%.

`Cc1ccc(-c2nnc(Nc3ccc(C(=O)N(C)C)cc3)c3ccccc23)cc1S(N)(=O)=O`: the inhibition was 15.1%.

As to `CN(Cc1nc2ccccc2s1)C(=O)c1ccc(F)cc1`, the inhibition was 14.9%.

In the case of `Cc1nc2sc(C(c3ccco3)N3CCC4(CC3)OCCO4)c(O)n2n1` (stereo not drawn), the inhibition is 13.3%.

For the compound `Cc1cccc(C)c1NC(=O)CCS(=O)(=O)c1cccc2nsnc12`, the inhibition is -0.246%.

Take `O=C(COc1cccc(F)c1)Oc1ccc(C(=O)c2ccccc2)cc1`: the inhibition was -40.2%.

`CSc1ccc(CN(C)CC(=O)NCc2ccc(F)cc2)cc1`: the inhibition was 30.5%.

In the case of `O=S(=O)(c1ccc(Cl)cc1)c1nc(-c2ccco2)oc1N1CCCCC1`, the inhibition is 22.9%.

Consider `Cc1ccnc(Nc2nc3ccccc3s2)n1`, for which the inhibition was 53.7% (active).

In the case of `CCSc1nc2sc3c(c2c(=O)n1-c1ccc(C)cc1)CCN(C)C3`, the inhibition is 58.9% (active).

Turning to `Cc1ccc(C)c(N2CCN(C(=O)Cn3ncn4cccc4c3=O)CC2)c1`, the inhibition is -5.29%.

Turning to `O=C(CNC(=O)c1ccc(Br)o1)Nc1ccccc1`, the inhibition is 22.4%.

For `CC1CCN(c2oc(-c3ccccc3F)nc2C#N)CC1`, the inhibition is 26.9%.

Take `O=[N+]([O-])c1cccc(/C=N/Nc2ncc(Br)cn2)c1`: the inhibition was 68.1% (active).

Consider `Cc1ccccc1C(=O)NC(=S)NC1CC1`, for which the inhibition was -9.47%.

Regarding `Cc1cccc(NC(=O)c2ccc([N+](=O)[O-])o2)c1`, the inhibition was -4.88%.

Take `O=C(Nc1cc(S(=O)(=O)N2CCCCC2)ccc1Cl)C1COc2ccccc2O1` (stereo not drawn): the inhibition is 4.78%.

Regarding `O=C(CSc1ccc(-c2ccc(-n3cccn3)cc2)nn1)Nc1ccc([N+](=O)[O-])cc1`, the inhibition was 51.4% (active).

On to `Cc1nn(Cc2ccccc2)c(C)c1C(=O)N1CCN(CC(=O)Nc2ccccc2Cl)CC1`, for which the inhibition was 14.5%.

As for `CC(CCc1ccc(O)cc1)NCc1ccc(Cl)cc1Cl` (stereo not drawn), the inhibition is 21.7%.

For `O=C(Oc1cccc(O)c1)C1CCCCC1`, the inhibition was 9.17%.

With `Cc1cc(=O)oc2cc(NC(=O)C(C)Oc3ccccc3)ccc12` (stereo not drawn), the inhibition was 10.8%.

As for `CCCSc1nc2sc3c(c2c(=O)n1-c1ccc(OC)cc1)CCN(C)C3`, the inhibition is 18.1%.

Take `O=C(c1ccco1)N1CCN(C(=O)c2cc(-c3ccccc3F)no2)CC1`: the inhibition was -3.69%.

Take `CCN(CC)C(=O)c1sc2nc(-c3ccccc3)ccc2c1N`: the inhibition is 20.7%.

On to `CCc1ccc(-c2nnn(Cc3nc4ccccc4s3)n2)cc1`, for which the inhibition was 31.8%.

Take `CC(=O)O[C@H]1CC[C@@]2(C)[C@@H](CC[C@@H]3[C@@H]2CC[C@]2(C)[C@@H](C(C)(C)O)C[C@@H]32)C1`: the inhibition is 32.9%.

On to `CCc1noc(C)c1C(=O)Nc1nc(-c2ccccc2)cs1`, for which the inhibition was 45.9%.

Consider `CCCn1nc(C(=O)N2CCCc3ccccc32)c2ccccc2c1=O`, for which the inhibition was 12.6%.

For `CCN(CC)C(=O)CSc1ncnc2c1cnn2-c1ccccc1`, the inhibition was 35.5%.

As for `CC(NC(=O)c1cc2cc(Cl)ccc2oc1=N)c1ccccc1` (stereo not drawn), the inhibition was 14.4%.

`CCOc1ccc(N2C(=O)CSC2=NC#N)cc1`: the inhibition was 11.9%.

For the compound `COC(=O)CN1C(=O)[C@H]2[C@@H](/C=C/c3ccccc3)N3C(=O)CN(CC4CC4)C(=O)[C@@]3(Cc3ccccc3)[C@H]2C1=O`, the inhibition was 1.91%.

Consider `CC(=O)[C@@]12O[C@@H]1C[C@H]1[C@@H]3CC[C@H]4C[C@@H](O)CC[C@]4(C)[C@H]3CC[C@@]12C`, for which the inhibition was 58.4% (active).

Take `CC(C)(c1ccccc1)c1ccc(OCCN)cc1`: the inhibition was 54.5% (active).

With `CC(=O)C12CC(C)=C(C)CC1CC1C3CCC4=CC(=O)CCC4(C)C3CCC12C` (stereo not drawn), the inhibition was -1.41%.

Consider `CCCn1c(=O)c(C(=O)Nc2cc(C)ccn2)c(O)c2ccccc21`, for which the inhibition was 18.1%.

As for `O=C(NCC1CCCO1)c1ccc(S(=O)(=O)Nc2ccc(F)cc2)cc1` (stereo not drawn), the inhibition was 16.8%.

Turning to `COc1cc(N2C(=O)CSC2=S)cc(OC)c1OC`, the inhibition is 58.3% (active).

On to `CCCCNC(=O)C1(O)c2ccccc2NC(=O)N1c1ccc(Cl)cc1` (stereo not drawn), for which the inhibition was 3.8%.

Consider `CCCn1c(SCC(=O)Nc2ccc(C)c(S(=O)(=O)N3CCOCC3)c2)n[nH]c1=O`, for which the inhibition is 4.23%.

Take `Cc1ccc(CNC(=O)Cn2cnc(S(=O)(=O)N3CCCCC3)c2)o1`: the inhibition was 4.74%.

Consider `CC1(C)Cc2c(sc3nc(SCC(=O)NCc4ccccc4)n(-c4ccccc4)c(=O)c23)CS1`, for which the inhibition is -8.33%.

As for `Cc1cc(NC(=O)CN2C(=O)NC(C)(CCc3ccccc3)C2=O)no1` (stereo not drawn), the inhibition was -3.27%.

Turning to `CCCN(CC1CC1)C(=S)NC(=O)c1ccccc1Br`, the inhibition was 50.5% (active).

As to `O=C(COc1ccccc1F)Nc1nc(-c2ccccn2)cs1`, the inhibition is 52.9% (active).

With `CCOC(=O)C1=C(C)NC(C)=C(C(=O)OCC)C1C1=COCCO1`, the inhibition was 22.7%.

With `Cc1ccccc1S(=O)(=O)Cc1ccc(C(=O)NCCN2CCCCC2C)o1` (stereo not drawn), the inhibition was 13.3%.

As for `C=CCN1C(=O)C(O)(CC(=O)c2ccc(Cl)cc2)c2ccccc21` (stereo not drawn), the inhibition was -10.4%.

As for `CCN1CCN(c2sc(S(C)(=O)=O)nc2S(=O)(=O)c2ccc(Cl)cc2)CC1`, the inhibition was 2.79%.
